Data taken from PubChem BioAssay (NCI).
Compounds without any hit were thinned out: in the full panel of roughly 83,000, 20% have a hit.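 Method: cells in 96-well plates; compound added at one concentration; 48 h incubation; percent growth measured; values under 10 scored active.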 The source made the active and inactive calls.

The compounds below were run on HCC-2998 colon (assay: NCI-60 one-dose screen, 48 h (100 = growth as untreated, 0 = no growth, -100 = all killed)). Conditions: 10 µM unless noted.
Procedure: Growth inhibition of the HCC-2998 human tumor cell line is measured as a screen for anti-cancer activity. Cells are grown in 96 well plates and exposed to the test compound for 48 hours. Compounds are tested at a single concentration, which is 10^-5 M for most compounds. The reported endpoint is percent growth (GI% or GIPRCNT), where numbers from 0 - 100% represent growth inhibition, and numbers from -100% - 0 represent cell death. For example, a value of 40 represents 60% growth inhibition. A value of 0 means no net growth occurred over the course of the experiment. A value of -40 indicates 40% of cells at the beginning of the experiment died by the end of the experiment. A value of -100 means all cells are dead at the end of the experiment.
NCI-60 Human Tumor Cell Lines Screen was performed using the standard one-dose NCI protocol, which is described in more detail at https://dtp.cancer.gov/discovery_development/nci-60/default.htm.
Compounds with GIPRCNT values below 10 were considered active. Activity score was based on GIPRCNT using the following formula: […]
Score is 0 for GIPRCNT values of 100 or above, 50 for GIPRCNT values of 0, and 100 for GIPRCNT values of -100.
With COc1cc([N+](=O)[O-])cc(OC)c1OC the growth was 107% (inactive). For c1ccc(-c2ccc(-c3ccccc3)[nH]2)cc1, the growth was 99.9% (inactive). Cc1ccc(C)c(NC(=O)c2sc3c(=O)[nH]cnc3c2C)c1 was tested, and the growth was 87.7% (inactive). For CNCCCn1c2c(c3ccc(Cl)cc3c1=O)C(=O)c1cc(OC)cnc1-2, the growth was 71.3% (inactive). With NC(N)=NC1CCCCC1 the growth was 104% (inactive). In the case of COc1ccc(CNc2c3ccccc3nc3ccccc23)cc1F, the growth is reported as 5.83% (active). CCN1C(=O)N(CC)C2C1NN=c1s/c(=C\c3ccco3)c(=O)n12 (stereo not given) was tested, and the growth was 23% (inactive). In the case of COc1cnc2c(c1)C(=O)c1c-2n(CCCN2CCN(C)CC2)c(=O)c2cc(Cl)ccc12, the growth is reported as 66.8% (inactive). With CCN(CC)CCCCCCCCNc1c2ccc(Cl)cc2nc2ccc(OC)cc12 the growth was -89.1% (active). With CCCCCCCC/C=C\CCCCCCCC(=O)OCCCCCC the growth was 107% (inactive). CCCCSc1ncnc2c1ncn2C1CCCCO1 (stereo not given) was tested, and the growth was 111% (inactive). For O=c1nc(-c2ccccc2)c2cc(-c3ccc(N4CCOCC4)cc3)ccc2[nH]1, the growth was 98% (inactive). With CN1CCCN(CCNc2nccc(-c3c(-c4cccc(O)c4)nc4sccn34)n2)S1(=O)=O the growth was 74.8% (inactive). In the case of O=C(CSc1nc2c(n1Nc1ccccc1)-c1ccccc1SC2)Nc1nccs1, the growth is reported as 99.7% (inactive). In the case of O=C(Nc1ccncc1)C(=O)c1cn(S(=O)(=O)c2cccc(Cl)c2F)c2ccccc12, the growth is reported as 66.4% (inactive). In the case of N=c1nc(N2CCCCC2)cc(N)n1O, the growth is reported as 105% (inactive). With COc1cc(OC)c2sc(-c3ccc(-n4cncc4-c4ccc(OC)c(N)c4)cc3)nc2c1 the growth was 91.8% (inactive). For COc1cc(/C=C/c2cc(/C=C/c3ccc(O)c(OC)c3)n(C(=O)Nc3ccc(F)c(Cl)c3)n2)ccc1O, the growth was 9.75% (active). In the case of COc1ccc(/C(C)=N/NC(=O)CSc2nc3ccccc3c(=O)n2CCc2ccc(S(N)(=O)=O)cc2)cc1, the growth is reported as 74.8% (inactive). In the case of COc1ccc(-c2cc(-c3ccc(OC)cc3)c3sc(=O)[nH]c3n2)cc1, the growth is reported as 98.7% (inactive). CC(C)OC1OC(OC(C)C)C(OC(C)C)OC1OC(C)C (stereo not given) was tested, and the growth was 121% (inactive). In the case of COc1cc2c(cc1OC)-c1cc(OC)c(OC)cc1C(CN(C)C)C2 (stereo not given), the growth is reported as 85.6% [100 µM] (inactive). CC(=O)C1CCC2C3CC(C)=C4CC(O)CCC4(C)C3CCC12C (stereo not given) was tested, and the growth was 98.8% (inactive). CC(=O)CC(c1ccc([N+](=O)[O-])cc1)c1c(O)c2ccccc2oc1=O (stereo not given) was tested, and the growth was 105% (inactive). In the case of CN1C(=O)N(C)C2C1NN=c1s/c(=C\c3ccsc3)c(=O)n12 (stereo not given), the growth is reported as 73.7% (inactive). With CN(C)CCCN1c2ccccc2CCc2ccccc21 the growth was 99.7% (inactive). With O=C(Nc1cccc(-n2ccc3c(NC(=O)c4ccccc4)nccc32)c1)c1ccc(N2CCOCC2)c(C(F)(F)F)c1 the growth was 8.77% (active). In the case of COc1cc(CN(CCC(O)N2CCCC2=O)Cc2ccc3c(c2)OCO3)cc(OC)c1OC (stereo not given), the growth is reported as 113% (inactive). For Cc1ccccc1Nc1n[nH]c(Cc2ccccc2)n1, the growth was 100% (inactive). In the case of CCn1c(Cc2ccccc2Nc2c(Cl)cccc2Cl)nnc1SCC(=O)Nc1cccc(OC)c1, the growth is reported as 100% (inactive). COc1cc(/C=C2\CN(C(=O)OC(C)(C)C)C/C(=C\c3ccc(O)c(OC)c3)C2=O)ccc1O was tested, and the growth was 106% (inactive). CC(C)[C@@]12C[C@@H](OC(=O)C3CO3)[C@@](C)(O1)[C@@H]1CC[C@@H](C)[C@H]1[C@@H]2OC(=O)/C=C/c1ccccc1 (stereo not given in full) was tested, and the growth was 95% (inactive). For CN(C)N1C(=O)c2c(Cl)c(Cl)c(Cl)c(Cl)c2C1=O, the growth was 102% (inactive). In the case of COc1ccc(/C=C/c2nc(NCCCN(C)C)c3ccccc3n2)cc1, the growth is reported as 28.3% (inactive). For NNc1ccc(S(N)(=O)=O)cc1, the growth was 86.8% (inactive). CNC(=O)c1c(NC(=O)c2cccc(C(F)(F)F)c2)sc2c1CCC(=O)C2 was tested, and the growth was -33.3% (active). In the case of Clc1cc2nc(-c3ccccc3)c(-c3ccccc3)nc2cc1Cl, the growth is reported as 94.1% (inactive). In the case of C=CCOC(=O)C1=C(C)NC2=C(C(=O)CC(C)(C)C2)C1c1ccc(OC)cc1 (stereo not given), the growth is reported as 116% (inactive). CC(C)CCC(=O)[C@@H](C)[C@H]1[C@@H](OC2OCC(O)C(O)C2NS(C)(=O)=O)C[C@H]2[C@@H]3CC=C4C[C@@H](O)CC[C@]4(C)[C@H]3CC[C@]12C (stereo not given in full) was tested, and the growth was 67.2% (inactive). For Cc1ccc([C@H]2c3[nH]c4ccccc4c3C[C@H]3C(=O)N(CCCCCCC(=O)NO)CC(=O)N23)cc1, the growth was 55.6% (inactive).
